# Test results published in PMC5540273 (PLoS ONE, 2017).
# Key:
# [1] = test system: TYK2(JH1domain-catalytic)
# [2] = test system: TYK2(JH2domain-pseudokinase)
# VEGFR2 = test system: T1, VEGFR2
# T1 construct: gene KDR
# 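Also: kd values determined as follow-up on hits from a single-replicate KINOMEscan panel screen.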
structure (smiles),measurement,setting,value
O=C1NC(=O)C(c2ccc(Cl)cc2)=C1Nc1ccc(O)cc1 [SB-340867],Kd,TTK,5500 nM
CC(=O)c1c(C)c2cnc(Nc3ccc(N4CCNCC4)cn3)nc2n(C2CCCC2)c1=O,Kd,TTK,9.2 nM
Cn1cncc1-c1cc2c(Nc3ccc(OCc4ccccc4)cc3)ncnc2cn1 [GW281179],Kd,[1],> 10 µM
CN1c2ccc(-c3ccc(C(N)=O)cc3)cc2-c2[nH]ncc2S1(=O)=O,Kd,[2],930 nM
Cn1cnc2c(N)ncnc21 [SKF-97623],Kd,VEGFR2,> 10 µM
same,Kd,VRK2,> 10 µM
O=C1NC(=O)C(c2ccc(Cl)cc2)=C1Nc1cccc(Cl)c1 [SB-317651],Kd,VRK2,> 10 µM
CNc1cc(-c2ccc3c(N)n[nH]c3c2)nc(N)n1 [GSK2224810],Kd,WNK4,> 10 µM
